SMILES strings stand for the structures. The whole screen tested about 220,000 compounds, of which about 2,000 (0.91%) were called active. Another 2% or so got no clear call; they are omitted. Only a sample is shown. Potency and affinity values are given separately. A number with no mark means an inactive call. Cut-off read from the data, not from the text of the source: inconclusive = inhibition above about 80% without an active follow-up result; inactive = below that; test concentration not stated here.

The assay can be described thus: M. tuberculosis H37Rv growth inhibitors, H37Rv strain (AID 1626).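 Note: bacteria incubated seven days before Alamar blue readout; 0% = bacteria only wells and 100% = bacteria with antibiotic wells.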 As to conditions: stronger effect = higher value, concentration not given here.
On to `O=C(c1ccc2c3c(cccc13)CC2)C1CCCN(Cc2ncc[nH]2)C1` (centres undefined), for which the inhibition is -5.62%. The value for `O=C(c1ccc2c3c(cccc13)CC2)C1CCCN(Cc2ccncc2)C1` (centres undefined) was 3.23%; that for `O=C(N/N=C1\CC2CC=CC12)c1ccc(Br)cc1` (centres undefined) was -7.43%. The value for `Cc1ccc2cc(CN(CC3CCCO3)S(=O)(=O)c3ccc4c(c3)OCCO4)c(=O)[nH]c2c1C` (centres undefined) was 9.1%. Then `Nc1n[nH]c(N)c1N=Nc1ccc(Cl)cc1`, with 1.65%.

As for `COC(=O)c1ccccc1N=Nc1c(N)n[nH]c1N`, the inhibition is -10.6%. Consider `Nc1n[nH]c(N)c1N=Nc1cccc(F)c1`, for which the inhibition is 0.51%. Then `Cc1ccc(-c2[nH]nc(N)c2N=Nc2cccc(Cl)c2C)cc1`, with 0.18%; and `CCn1cc(C2=NC(C(C)C)CO2)c2ccccc21` (centres undefined), with 5.08%; and `CCOc1ccc(OCC)c(NC(=O)Nc2ccc3c(c2)N(C)C(=O)CS3)c1`, with 1.8%.

Take `O=C(O)c1cc(NC(=O)C2CCCO2)cc(NC(=O)C2CCCO2)c1` (centres undefined): the inhibition was -1.59%. On to `CC1(C)CC(=O)C(/C=N/n2c(C(F)(F)F)nc3ccccc3c2=O)=C(O)C1`, for which the inhibition is 13.1%. With `O=C(CSc1nnc(-c2ccccc2F)n1C1CCCCC1)N1CCCC1`, the inhibition was -3.16%. As for `OC(COCc1ccc(Cl)cc1)CN1CCN(c2ccccn2)CC1` (centres undefined), the inhibition is 6.32%.

As to `OC(CN1CCN(c2ccccn2)CC1)Cn1c2ccccc2c2ccccc21` (centres undefined), the inhibition was 34.8%. Then `OC(COC(c1ccccc1)c1ccccc1)CN1CCN(c2ccccn2)CC1` (centres undefined), with 3.57%; and `Cc1cc(C)c(OCC(O)CN2CCN(c3ccccn3)CC2)c(C)c1` (centres undefined), with -4.16%. Turning to `CC(C)C1=C2CCCCC2NC(=O)N1` (centres undefined), the inhibition was -3.19%. For `O=C(CN1CCSC1=NCc1ccccc1)c1ccccc1`, the inhibition was 0.24%. The value for `Cc1nc(SCC(=O)c2cc3ccccc3oc2=O)c(C#N)c(C)c1C(=O)Nc1ccccc1` was 1.89%. As to `N#Cc1ccc(-c2ccccc2)nc1SCC(=O)c1cccc(Cl)c1`, the inhibition was 12.6%. The value for `Cc1ccc(C(=O)CSc2nc(-c3ccccc3)ccc2C#N)cc1` was 4.37%. The value for `Cc1nc(SCC(=O)OCc2ccccc2)c(C#N)c(-c2ccccc2)c1C(=O)Nc1ccccc1` was 1.59%. As for `CCCCNC(=O)c1[nH]c(C)c(C(C)=O)c1C`, the inhibition was -1.66%. Then `O=C(O)c1ccc(N/N=C/c2cc3ccccc3nc2Cl)cc1`, with 7.73%; and `Cc1ccc(C(NC(=O)/C=C\c2ccc3c(c2)OCO3)C(=O)Nc2ccc3c(c2)OCO3)cc1` (centres undefined), with 61.7%; and `CC(=O)NCC(=O)N(C)C(C(=O)Nc1ccc2c(c1)OCCO2)c1ccc(C)cc1` (centres undefined), with 2.18%. Then `Cc1c(Cl)ccc2c(C(N)=O)cc(-c3ccccn3)nc12`, with 3.8%. Consider `CC(C)n1nc(C(=O)Oc2ccc(Cl)cc2)c2ccccc2c1=O`, for which the inhibition is 9.19%.

On to `Clc1ccc2c(c1)C(c1ccccc1Cl)=NCc1nnc(Br)n1-2`, for which the inhibition was -0.77%.

On to `CN1CCN(Cc2nnc3n2-c2ccc(Cl)cc2C(c2ccccc2)=NC3)CC1`, for which the inhibition is -4.71%. Then `O=C(CN1C(=O)NC2(CCCCC2)C1=O)NC1CCCc2ccccc21` (centres undefined), with -2.8%; and `CN(CC(=O)N1CCN(c2ccc(F)cc2)CC1)S(=O)(=O)c1ccc(F)cc1`, with -7.27%.

Take `CC(=O)Nc1ccc(NC(=O)Cn2cc3c(n2)CCCC3)cc1`: the inhibition was -8.53%. Then `CC(=O)c1cccc(NC(=O)Cn2cc3c(n2)CCCC3)c1`, with -1.86%; and `CCOc1ccc(NC(=O)Nc2cccnc2)cc1`, with 16.1%; and `O=C(O)CSc1ncnc2c1oc1ccccc12`, with -5.38%. Then `NC(=O)CSc1ncnc2c1oc1ccccc12`, with 7.24%; and `COc1ccc(Cc2nnc(NC(=O)c3cccc([N+](=O)[O-])c3)s2)cc1`, with 1.81%.

Take `CCCCNC(=O)c1ccc(Cn2c(=S)[nH]c3c([nH]c4ccc(OC)cc43)c2=O)cc1`: the inhibition is -1.23%.

As to `O=c1[nH]c(CN2CCOCC2)nc2ccccc12`, the inhibition is -6.66%. The value for `N#Cc1ccc(COC(=O)c2ccc3c(=O)[nH]c(CN4CCOCC4)nc3c2)cc1` was -4.45%.

As to `O=C(c1ccc2c(c1)OCO2)C1CCCN(C(=O)c2cnn(Cc3ccccc3)c2)C1` (centres undefined), the inhibition is 5.07%. The value for `O=C(O)c1cc2c(s1)-c1ccccc1OC2` was -9.86%; that for `Cc1ccccc1NC(=O)c1ccc(-c2ccc(Cl)cc2Cl)o1` was 66.1%; that for `CS(=O)(=O)N1CCN(c2ccccc2NC(=O)c2ccc(-c3ccc(Cl)cc3Cl)o2)CC1` was -2.89%. The value for `Cc1c(NC(=O)c2cc3c(s2)-c2ccccc2OC3)cccc1[N+](=O)[O-]` was 1.27%.

For the compound `Cc1cccc(-c2c3c(=O)n(C)c(=O)n(C)c3cn2CCO)c1`, the inhibition was 0.58%. Consider `CCOC(=O)/C(C#N)=C1/C=C(C)NC(c2ccccc2O)=N1`, for which the inhibition was -1.53%. Then `C=CCNC(=O)COC(=O)CCC(=O)c1cccs1`, with -6.43%; and `CCC1=C(OC(=O)N(CC)CC)N2C(=O)OC(=NCc3ccccc3)[C@]2(C)[C@H]2C1=CC[C@H]1C(=O)N(CC(=O)OC)C(=O)[C@H]12`, with 6.67%; and `COc1ccccc1-c1nc(C#N)c(N2CCN(c3ccccc3)CC2)o1`, with 0.35%. The value for `O=C(NCCN1CCN(c2cccc(Cl)c2)CC1)c1ccc(CSc2nc3ccncc3[nH]2)cc1` was 12.1%. Then `COc1ccc(Cl)cc1N(CC(=O)N/N=C/c1ccc(OC(C)C)cc1)S(=O)(=O)c1ccc(C)c([N+](=O)[O-])c1`, with 2.6%; and `NC(=O)COC(=O)c1sc2ccccc2c1Cl`, with 59.5%. Consider `NC(=O)NC(=O)COC(=O)c1sc2ccccc2c1Cl`, for which the inhibition is -8.02%. The value for `CC1CCCC(NC(=O)COC(=O)Cc2ccccc2)C1C` (centres undefined) was -10.6%; that for `CC1CCCC(NC(=O)COC(=O)COc2ccccc2Cl)C1C` (centres undefined) was -6.56%; that for `O=C(NCc1ccccc1F)Nc1ccc([N+](=O)[O-])cc1` was -8.88%.

The record behind these values is PubChem BioAssay AID1626 (SRMLSC, 2009).
